PKM2 act: increases activity of human pyruvate kinase M2. P14618. purified PKM2, Kinase-Glo ATP luminescence, activation; response scale: 0% is enzyme alone, no compound. Potency, µM (doses to about 57.5 µM), inactives show at the top dose activation, most hits filed as activators. actives 0.34% (n = 260,000); also: potency is read from the fitted curve at half-maximal effect; nearly all actives have a fitted effect of over 55% in size
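Purified hPK-M2 (>95%) run at intermediate activity with 0.1 mM ADP and 0.5 mM PEP in 50 mM imidazole pH 7.2, KCl, MgCl2; 1 h room temperature. ATP formed read by Kinase-Glo luminescence; normalized to uninhibited and no-enzyme controls.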
PI4K2A block: inhibitors of human PI4K2A. Q9BTU6. purified PI4K2A, ADP-Glo luminescence, 1 h; active compounds read low. activity change, negative = inhibition, % at 76.9 µM. actives 0.13% (n = 420,000). AID 1346378; in the data active = activity change below about -50%; inconclusive = mostly about -30% to -49%;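 also: -100% = wells without enzyme as full effect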
Target sequence (Q9BTU6 whole entry, looked up): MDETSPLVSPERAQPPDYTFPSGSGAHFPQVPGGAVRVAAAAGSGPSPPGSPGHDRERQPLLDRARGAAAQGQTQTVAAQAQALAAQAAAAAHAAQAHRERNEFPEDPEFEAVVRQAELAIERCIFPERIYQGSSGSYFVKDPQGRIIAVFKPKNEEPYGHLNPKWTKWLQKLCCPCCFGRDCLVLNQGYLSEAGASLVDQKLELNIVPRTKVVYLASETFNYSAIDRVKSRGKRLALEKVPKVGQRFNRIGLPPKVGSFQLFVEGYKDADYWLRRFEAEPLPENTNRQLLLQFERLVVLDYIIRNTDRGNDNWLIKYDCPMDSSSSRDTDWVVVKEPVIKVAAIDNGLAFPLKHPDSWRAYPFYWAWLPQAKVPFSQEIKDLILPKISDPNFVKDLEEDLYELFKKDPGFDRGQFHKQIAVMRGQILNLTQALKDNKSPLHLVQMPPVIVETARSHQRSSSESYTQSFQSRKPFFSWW
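In this quantitative HTS, ADP production by PI4K2A was quantified luminescently after 1 h at ambient temperature; 100 microM adenosine served as plate-quality control.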
TrxR1 inh: blocks rat thioredoxin reductase 1; O89049; recombinant rTrxR1, NADPH fluorescence consumption, selenite substrate; Potency, µM (top dose mostly 114 µM), for the others: at the top dose activity change, negative = inhibition, most hits filed as inhibitors; actives 1% (n = 390,000); also: potency is read from the fitted curve at half-maximal effect; nearly all actives have a fitted effect of over 65% in size
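Rat TrxR1 (90 nM in the dispensed reagent) was pre-reduced with 400 uM NADPH for 5 min at room temperature, then incubated with compound for 15 min. After 400 uM selenite was added, NADPH fluorescence (Ex 340/Em 450 nm) was followed for 8 min.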
GALK inh: inhibitors of human galactokinase; Purified GALK, Kinase-Glo residual ATP luminescence; Potency, µM (top dose mostly 57.5 µM), without a hit: top-dose activity change, negative = inhibition, most hits filed as inhibitors; actives 0.007% (n = 270,000); also: potency is read from the fitted curve at half-maximal effect
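Kinase-Glo Plus luminescence measured ATP left after a 1 h room-temperature reaction. The reaction used 5 nM GALK, 100 uM galactose and 35 uM ATP at pH 8.0 (20 mM HEPES, 5 mM MgCl2, 60 mM NaCl, 1 mM DTT, 0.01% BSA).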
TrxR1 substrate: is turned over as a substrate by rat TrxR1. purified TrxR1 substrate turnover, NADPH consumption readout. Potency, µM (titrated, usually from 114 µM), inactives show at the top dose activity change, negative = substrate turnover. actives 0.01% (n = 390,000). AID 588456; also: potency is read from the fitted curve at half-maximal effect; nearly all actives have a fitted effect of over 50% in size
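Rat TrxR1, dispensed at 90 nM, was prereduced with 400 uM NADPH (final) for 5 min at ~22 deg C, then incubated with compound 15 min before 400 uM selenite. A first-read NADPH fluorescence drop versus no-compound background flagged substrates.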
* marks the source's active call; other numbers are inactive results; ? = inconclusive; nt = not tested or not shown; [ ] = another dose, or the depositor's remark. Hits are enriched below; roughly 1.2% of the tested compounds scored in any of these assays. Unless noted, calls follow the shape of the dose curve; as a rule, active = well fitted curve in the direction sought with a large enough effect; inconclusive = small, poorly fitted or top-dose-only effect, or another doubt; inactive = no such curve, though single readings can be large; an effect the other way counts as inactive or inconclusive. Unless noted, % is scaled to controls: 0 for no effect and ±100 for the full control effect.

SMILES	PKM2 act	PI4K2A block	TrxR1 inh	GALK inh	TrxR1 substrate
O=C(Cc1ccccc1)Nc1sc2c(c1C(=O)Nc1ccc(Cl)cc1)CCCC2	nt	-5	10%	nt	-5%
COc1ccc(-c2cc(C(F)(F)F)c3c(n2)sc2c(O)cc(=O)[nH]c23)c(OC)c1	2%	-56*	-21%	-2%	-10%
O=C1C=CC(=Nc2ccc3c(c2)Cc2cc(F)ccc2-3)O1	nt	12	3.2µM*	nt	6%
CC1CCN(C(=O)COC(=O)/C=C/c2ccco2)CC1	nt	-29	8.9µM*	nt	11%
O=C(O)c1cccc(Cn2c(Cl)c(/C=N/NC(=O)c3cccc(O)c3)sc2=O)c1	0%	-4	-8%	-4%	-7%
Cn1c(C(=O)OCC(=O)NCc2ccco2)cc2sccc21	?	-10	25µM*	5%	2%
Cc1c(Cl)cccc1NC(=O)NCCOCCn1c(=O)oc2ccccc21	nt	1	11%	nt	-4%
COc1cc(/C=C/C(=O)OC(C)C(=O)Nc2ccc(Cl)cn2)ccc1OC(F)F (stereo unspecified)	nt	1	4%[57.1 µM]	nt	10%
CCn1c2ccccc2c2cc(NC(=O)c3ccc(Br)o3)ccc21	21%	2	18µM*	0%	8%[57.1 µM]
Cc1cccc(CSc2nc3c(sc4ccccc43)c(=O)n2CCC(=O)NC(C)C)c1	nt	-3	19%	nt	8%
COC(CN(C)C(C(=O)NC1CCCCC1)c1ccccc1)OC (stereo unspecified)	0%	-3	20%[57.1 µM]	-1%	6%
Nc1ccc(C(=O)O)cc1	nt	-2	22%	nt	10%
O=C1N(c2ccccc2)C[C@@H]2C[C@@H](c3cccs3)N3CCC[C@@]123	-3%	5	20µM*	5%	4%
COc1ccc(/C=C2\N=C(C)OC2=O)cc1OC	nt	6	40µM*	-3%	-15%
NS(=O)(=O)c1ccc(NCc2c(F)cccc2Cl)cc1	-1%	-4	-1%	1%	-3%
O=C(c1ccc(S(=O)(=O)Cc2ccccc2Cl)c([N+](=O)[O-])c1)N1CCOCC1	nt	5	14µM*	1%	4%
Cc1ccc([N+](=O)[O-])c(OCCn2cnc3ccccc32)c1	8.9µM*	1	10%[57.1 µM]	0%	1%[57.1 µM]
Cc1occc1C(=O)N/N=C/c1ccc2c(c1)OCO2	-83%	-65*	-4%	?	-7%
COc1ccc(Cn2ccc3ccc(-c4ccc5ccn(Cc6ccc(F)cc6)c5c4)cc32)cc1	nt	-4	nt	nt	nt
Cc1cc(N2CCOc3ccccc32)nc2ccccc12	nt	-7	nt	nt	nt
Cc1occc1C(=O)N/N=C/c1ccc(-c2ccccc2)cc1	-17%	-78*	4%	29%	-3%
CC1=C(C(=O)N2CCN(c3cccc(Cl)c3)CC2)C2(CCCCC2)OC1=O	nt	2	15%	nt	-4%
FC(F)(F)c1ccc(C2Nc3cccc4cccc(c34)N2)cc1	2%	1	28µM*	15%	-6%
Cc1ccc(NC(=O)COC(=O)c2ccccc2OCC(=O)Nc2ccc(Br)cc2)c(Br)c1	nt	nt	14%	nt	9%
Cc1cc2c(C)cc(=O)[nH]c2cc1NC(=O)CCl	3%	4	20µM*	4%	2%
SMILES	PKM2 act	PI4K2A block	TrxR1 inh	GALK inh	TrxR1 substrate
O=C(c1cc(-c2cccc(Cl)c2)on1)N1CCCCCC1	-6%	-2	3%	-3%	-8%
COc1ccc(-c2nc3ccc(NC(C)=O)cc3c(=O)n2Cc2cccc(Cl)c2)cc1COc1ccc(NC(C)=O)cc1	nt	nt	14µM*	nt	0%
Cn1c(N)c(C(=O)COC(=O)c2cc(-c3ccco3)nc3ccccc23)c(=O)n(Cc2ccccc2)c1=O	17%	nt	nt	nt	nt
CCOC(=O)N1C(=O)[C@@](CC)(c2ccccc2)N1C(=O)OCC	-9%	2	2.2µM*	nt	-9%
O=C(/C=C/c1ccco1)Nc1cc(Cl)ccc1C(=O)O	25%	0	13µM*	nt	-19%
C=CCN1C(=O)[C@H](CC(=O)NCC23CC4CC(CC(C4)C2)C3)[C@@]2(C(=O)OC)CCCCC=C12	nt	-7	nt	nt	nt
Cc1nc([N+](=O)[O-])c(Br)n1CC(=O)c1cccc([N+](=O)[O-])c1	-2%	5	7.1µM*	-1%	-3%[57.1 µM]
COc1cc(C=C2CN(C)C(=O)C2=O)ccc1O	nt	-3	nt	nt	nt
O=c1c(Cl)c(Cl)cnn1-c1ccccc1	-4%	-2	14µM*	-2%	5%
CSCCCNc1nc(C)nc2c1nnn2Cc1ccccc1	nt	2	nt	nt	nt
Cc1c[nH]c2cccc(-c3ccc(Cl)cc3Cl)c12	nt	-4	nt	nt	nt
CN1c2ccc(C#CC3CC3)cc2[C@@H]2[C@@H](CCN2C(=O)C2CCOCC2)[C@H]1CO	nt	-2	nt	nt	nt
Cc1[nH]c2ccccc2c1C1=CC(=O)C=CC1=O	nt	-9	25µM*	nt	5%
CCOC(=O)COc1c(Cl)cc(/C=C2\N=C(C)OC2=O)cc1OC	nt	1	14µM*	nt	8%[57.1 µM]
CC1CCCCN1C(=O)COC(=O)CSc1ccc(C(N)=O)cc1[N+](=O)[O-] (stereo unspecified)	nt	1	13%[57.1 µM]	nt	6%[57.1 µM]
CN(C)/C=C1\C(=O)N(c2ccc([N+](=O)[O-])cc2)N=C1c1ccccc1	-4%	-51*	-13%[57.1 µM]	0%	-7%
O=C(c1ccc2c(c1)N(Cc1cccc(Cl)c1)C(=O)c1ccccc1S2=O)N1CCN(c2cccc(C(F)(F)F)c2)CC1 (stereo unspecified)	nt	9	31%[57.1 µM]	nt	-2%[57.1 µM]
Cc1c(C#N)c(NC(=O)CCl)n(Cc2ccc(F)cc2)c1C	-6%	35	?	-2%	3%
CCc1ccc(-c2nc(CS(=O)CC(=O)NCCCN3CCOCC3)c(C)o2)cc1 (stereo unspecified)	nt	-6	20µM*	-4%	10%
Cc1cccc(CNC(=O)Cc2csc3ccccc23)c1	nt	3	36%[0.457 µM]	nt	23%[0.457 µM]
COC(CN(C(=O)CCl)C(C(=O)NC1CCCC(C)C1C)c1ccc(C)cc1)OC (stereo unspecified)	-4%	0	56µM*	-3%	-7%
O=C1Nc2ccccc2C12OC1CCCCC1O2 (stereo unspecified)	7%	-1	13%	0%	3%
CC(/C=C/c1ccco1)=N\NC(=O)C(O)c1ccccc1 (stereo unspecified)	10%	1	18µM*	1%	-13%
O=C(COC(=O)c1ccco1)NCc1ccc(Cl)cc1Cl	nt	1	79µM*	nt	-1%

Screening data deposited in PubChem by National Center for Advancing Translational Sciences (NCATS).
